Experimental findings from PubChem BioAssay (NCATS) are described below.

Records with an inconclusive call do not appear. Activity calls are given as the source filed them. Unless noted, the call rests on the fitted dose curve; in most records, active means well fitted curve in the direction sought with a large enough effect; inconclusive means small, poorly fitted or top-dose-only effect, or another doubt; inactive means no such curve, though single readings can be large; an effect the other way counts as inactive or inconclusive.

The target of one experiment is Furin (Homo sapiens) (UniProt P09958). Put plainly: Furin counterscreen qHTS for Zika virus inhibitors (AID 1347149). Further: nearly all actives have a fitted effect of over 70% in size. Further: potency means the concentration at half of the fitted maximal effect.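 On activity change, negative = inhibition: purified recombinant full-length human furin enzyme at 5 nM; fluorescence gain from furin cutting a BOC-RVRR-AMC peptide substrate over 15 min; top concentration of the series differs between compounds; plate controls were no-inhibitor control for no effect and no-enzyme control for full effect.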 In outline: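 Fluorogenic cleavage of BOC-RVRR-AMC (2 microM final, Km ~15 µM) was monitored (ex 340, em 450 nm) at 37C after 15 min RT preincubation of 5 nM furin with compounds in HEPES pH 7.0 buffer with CaCl2 and Triton X-100. Percent inhibition was fitted to a 4-parameter Hill curve.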

The test system of experiment [1] is Zika virus NS2B-NS3 protease (unlinked complex). Put plainly: Confirmatory screen GU AMC qHTS for Zika virus inhibitors (AID 1347153). Further: nearly all actives have a fitted effect of over 70% in size.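 On activity, negative = inhibition: percent inhibition with 0% = no inhibitor control and 100% = no enzyme control.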 In outline: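 Noncovalent NS2B hydrophilic domain/NS3 protease complex (25 nM) in 10 mM Tris-HCl pH 8.0, 0.01% Tween 20 was preincubated 15 min at room temperature with compounds. Then 10 µM AMC substrate (Km 18.3 µM) was added; fluorescence was read over 15 min and fitted to a 4-parameter Hill equation.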
For orientation: Quantitative high-throughput screening tests each substance at several concentrations.

Experiment [2] can be described thus: Confirmatory screen NINDS Rhodamine qHTS for Zika virus inhibitors (AID 1347161). Further: nearly all actives have a fitted effect of over 60% in size. Further: potency means the concentration at half of the fitted maximal effect.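 On activity change, negative = inhibition: purified Zika NS2B-NS3 protease with linked NS2B cofactor domain and Rhodamine110 peptide substrate; plate controls were no-inhibitor control for no effect and no-enzyme control for full effect.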 Put shortly:
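Rhodamine110-peptide cleavage (1.5 µM substrate) by 25 nM linked NS2B-NS3 enzyme at pH 8.0 (Tris, Tween 20), after 15 min RT preincubation with compounds; 15-min fluorescence change normalized to controls and Hill-fitted.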

Experiment [3] is described as follows: Vero cells viability qHTS for Zika virus inhibitors (AID 1347167). Further: on the % scale 0 is the no-effect control and ±100 the full control effect. Put shortly:
(§1)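 Counter-screen for cytotoxicity of hits from NS2B-NS3 protease qHTS. Overnight-attached cells (2.5 x 10^5 cells/mL, DMEM/4% FBS) were dosed in titration, incubated 24 to 48 hours, then assayed by CellTiter Glo.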

A short description of experiment [4]: HepG2 cells viability qHTS for Zika virus inhibitors (AID 1347168). Further: on the % scale 0 is the no-effect control and ±100 the full control effect. Put shortly: as §1
Experiment [5] is described as follows: Tertiary RLuc qRT-PCR qHTS assay for Zika virus inhibitors (AID 1347169). Further: top concentration of the series differs between compounds; on the % scale 0 is the no-effect control and ±100 the full control effect; nearly all actives have a fitted effect of over 55% in size. Put shortly: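 Orthogonal cell-based infection assay using recombinant ZIKV-RLuc (Cambodian) in Vero cells; compound added prior to virus at MOI 1-2. Incubation lasts 48-72 hrs at 37 degrees C before live-cell Renilla substrate is added and luminescence measured.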
The nature of experiment [6]: Confirmatory screen GU Rhodamine qHTS for Zika virus inhibitors qHTS (AID 1347157). Further: nearly all actives have a fitted effect of over 70% in size. Further: potency means the concentration at half of the fitted maximal effect.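 On activity change, negative = inhibition: plate controls were no-inhibitor wells for no effect and no-enzyme wells for full effect.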 In outline: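 Percent inhibition derives from the 15-min fluorescence change (ex 480, em 540 nm), normalized to no-enzyme and no-inhibitor wells. Reactions contained 25 nM NS2B-NS3 complex and 1.5 microM substrate in 10 mM Tris-HCl pH 8.0.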
Experiment [7] in a line: ZIKV-mCherry secondary qHTS for Zika virus inhibitors (AID 1347158). Further: potency means the concentration at half of the fitted maximal effect. On activity change, negative = inhibition: top concentration of the series differs between compounds. In outline:
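Vero cells, 5,000/well, plated overnight at 37 °C, then compound added and infected with recombinant ZIKV-mCherry at MOI 1 for 48-72 h. PFA-fixed, Hoechst nuclear stain, high-content imaging; cells with mCherry intensity above 450 RFU scored infected, reported as percent infection.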

For experiment [8], the system named is Zika virus NS2B-NS3 protease (linked). Put plainly: 384 well plate NINDS AMC confirmatory qHTS for Zika virus inhibitors (AID 1347163). Further: nearly all actives have a fitted effect of over 50% in size.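 On activity change, negative = inhibition: linked protease at 5 30 or 60 nM final depending on run; fluorescence of AMC released from Ac-VKTGKR-AMC peptide cleaved by the protease; top concentration of the series differs between compounds; 0% = no-inhibitor control and -100% = no-enzyme control.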 In outline: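 Linked protease 5/30/60 nM final; cpds up to 1 mM final, ~15 min preinc. Substrate Ac-VKTGKR-AMC 30 microM final. RT, dark, 25 min; FI ex 355/em 460; normalized to no-enzyme/no-inhibitor ctrls.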
The subject of experiment [9] is Zika virus NS2B-NS3 protease (linked construct). Put plainly: 384 well plate NINDS Rhodamine confirmatory qHTS for Zika virus inhibitors (AID 1347164). Further: nearly all actives have a fitted effect of over 65% in size. Further: potency means the concentration at half of the fitted maximal effect. In outline: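 Compounds are incubated about 15 minutes with linked protease (5, 30 or 60 nM final). Rhodamine 110-tagged Ac-LKRR substrate (10 microM final) is added and fluorescence measured after 25 minutes.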
For experiment [10], the target named is Rap guanine nucleotide exchange factor 3 (Homo sapiens) (UniProt O95398). Put plainly: Confirmatory qHTS for antagonist of cAMP-regulated guanine nucleotide exchange factor 3 (EPAC1) (AID 1645880). Further: potency means the concentration at half of the fitted maximal effect; nearly all actives have a fitted effect of over 55% in size. In outline: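 Nucleotide exchange uses 100 nM EPAC1, 250 nM RAP1B-BODIPY-GDP and 50 uM GDP, with compounds in a concentration-titration series. After 5 min at room temperature, fluorescence (480 nm ex/540 nm em) is read every 5 min for 30 min. Data are normalized to control ATA and DMSO.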

Experiment [11] has the same target. Put plainly: Confirmatory qHTS for agonist of cAMP-regulated guanine nucleotide exchange factor 3 (EPAC1) (AID 1645881).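 Further: EPAC1 catalysed release of BODIPY-GDP from Rap1B seen as fluorescence loss; 100% = effect of cAMP agonist control; nearly all actives have a fitted effect of over 75% in size.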
Experiment [12] deals with Rap guanine nucleotide exchange factor 4 (Homo sapiens) (UniProt Q8WZA2). Kind of experiment: Confirmatory qHTS for agonist of cAMP-regulated guanine nucleotide exchange factor 4 (EPAC2) (AID 1645884).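 Further: nucleotide exchange releases bodipy-GDP from Rap1 and this lowers its fluorescence; on the % scale 0 is the no-effect control and ±100 the full control effect; nearly all actives have a fitted effect of over 65% in size.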
For experiment [13] the target is unchanged. Kind of experiment: Confirmatory qHTS for antagonist of cAMP-regulated guanine nucleotide exchange factor 4 (EPAC2) (AID 1645885). Further: on the % scale 0 is the no-effect control and ±100 the full control effect; nearly all actives have a fitted effect of over 25% in size.
For experiment [14], the target named is Rap guanine nucleotide exchange factor 3 (Homo sapiens) (UniProt O95398). Kind of experiment: Counterscreen qHTS for antagonist of cAMP-regulated guanine nucleotide exchange factor 3 (EPAC1) (AID 1645888). Further: % of control where 0% means no effect. In outline: (§2)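 Measured: fluorescence of BODIPY-GDP bound to Rap1B, which falls as exchange proceeds. Conditions include 50 uM competing GDP, 5 and 30 min reads, and a later cAMP challenge for antagonist detection.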
For orientation: The purpose of a counterscreen is to sort out artefacts and off-target activity.

For experiment [15] the target is unchanged. Kind of experiment: Counterscreen qHTS for agonist of cAMP-regulated guanine nucleotide exchange factor 3 (EPAC1) (AID 1645889). Further: % of control where 0% means no effect; nearly all actives have a fitted effect of over 40% in size. Put shortly: as §2
Experiment [16] relates to Zika virus NS2B-NS3 protease (linked construct). Kind of experiment: Confirmatory screen NINDS AMC qHTS for Zika virus inhibitors (AID 1347152). Further: nearly all actives have a fitted effect of over 70% in size. Further: potency means the concentration at half of the fitted maximal effect. Put shortly:
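In this dose-response qHTS, AMC release from 10 microM Bz-Nle-KRR-AMC by 1 nM linked protease is measured over 15 minutes (about 20% conversion) at pH 8.0. Percent inhibition is fitted to a 4-parameter Hill curve.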

The target of experiment [17] is Cytochrome P450 3A4 (Homo sapiens) (UniProt P08684). Put plainly: qHTS Assay for Inhibitors and Substrates of Cytochrome P450 3A4 (AID 884). Further: on the % scale 0 is the no-effect control and ±100 the full control effect; nearly all actives have a fitted effect of over 50% in size. Put shortly:
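20 nM human CYP3A4 with 25 uM Luciferin-PPXE (at KM) in 200 mM KPO4, preincubated 10 min with compound; NADPH regeneration started a 60 min RT reaction. Luciferin detected by luminescence, normalized to 57 uM ketoconazole as full inhibition.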

A short description of experiment [18]: Confirmation and Secondary Assay for Modulators of Hemoglobin Beta Chain Splicing at IVS2 654 locus (AID 910).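 Further: per-well total GFP intensity by laser scanning cytometry after 2-day treatment; % of control where 0% means no effect.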 Put shortly: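 HeLa cells stably carrying EGFP interrupted by mutant beta-globin IVS2-654 intron (CMV-driven) were treated with compound for 2 days at 37C; corrected splicing was scored as total peak GFP intensity per well (488 nm excitation, 500-520 nm emission).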

Experiment [19] can be described thus: Confirmation and Secondary Assay for Modulators of Hemoglobin Beta Chain Splicing at IVS2 705 locus (AID 930).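 Further: HeLa cells stably expressing the EGFP-705 splicing reporter; GFP fluorescence per well restored by corrected splicing of the IVS2-705 intron in EGFP; % of control where 0% means no effect.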 Put shortly:
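HeLa EGFP-705 reporter; 500 cells/well, o/n 37C 5% CO2; cpd 2 d; 488 ex/500-520 em laser scan; total peak GFP intensity/well. Ref: 500 nM […] antisense PNA.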

Experiment [20] in a line: qHTS Assay for Lipid Storage Modulators (AID 1519; calls by dose curve; on activity change, negative = inhibition: on the % scale 0 is the no-effect control and ±100 the full control effect). The note with it: Drosophila S3 cells, BODIPY lipid droplet/cell ratio, laser cytometry, cells loaded with oleic acid. Put shortly: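 Cells seeded at 5,000 per well were treated with compounds over a concentration series and loaded with oleic acid (400 uM, as added). Lipid droplet fluorescence (488 nm excitation, 500-530 nm channel) was read by laser-scanning cytometry and normalized to 20 uM Triacsin C.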

Experiment [21] concerns Zika virus NS2B-NS3 protease. Put plainly: Primary screen GU AMC qHTS for Zika virus inhibitors (AID 1347154). In outline:
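Unlinked Zika NS2B hydrophilic domain/NS3 protease domain noncovalent complex (25 nM final) in 10 mM Tris-HCl pH 8.0, 0.01% Tween 20, with AMC peptide substrate. Fluorescence (ex 340, em 450 nm) change over 15 min, room temperature; percent inhibition fitted to 4-parameter Hill equation.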

Sequence of Rap guanine nucleotide exchange factor 3 (Homo sapiens) (O95398 whole entry, looked up): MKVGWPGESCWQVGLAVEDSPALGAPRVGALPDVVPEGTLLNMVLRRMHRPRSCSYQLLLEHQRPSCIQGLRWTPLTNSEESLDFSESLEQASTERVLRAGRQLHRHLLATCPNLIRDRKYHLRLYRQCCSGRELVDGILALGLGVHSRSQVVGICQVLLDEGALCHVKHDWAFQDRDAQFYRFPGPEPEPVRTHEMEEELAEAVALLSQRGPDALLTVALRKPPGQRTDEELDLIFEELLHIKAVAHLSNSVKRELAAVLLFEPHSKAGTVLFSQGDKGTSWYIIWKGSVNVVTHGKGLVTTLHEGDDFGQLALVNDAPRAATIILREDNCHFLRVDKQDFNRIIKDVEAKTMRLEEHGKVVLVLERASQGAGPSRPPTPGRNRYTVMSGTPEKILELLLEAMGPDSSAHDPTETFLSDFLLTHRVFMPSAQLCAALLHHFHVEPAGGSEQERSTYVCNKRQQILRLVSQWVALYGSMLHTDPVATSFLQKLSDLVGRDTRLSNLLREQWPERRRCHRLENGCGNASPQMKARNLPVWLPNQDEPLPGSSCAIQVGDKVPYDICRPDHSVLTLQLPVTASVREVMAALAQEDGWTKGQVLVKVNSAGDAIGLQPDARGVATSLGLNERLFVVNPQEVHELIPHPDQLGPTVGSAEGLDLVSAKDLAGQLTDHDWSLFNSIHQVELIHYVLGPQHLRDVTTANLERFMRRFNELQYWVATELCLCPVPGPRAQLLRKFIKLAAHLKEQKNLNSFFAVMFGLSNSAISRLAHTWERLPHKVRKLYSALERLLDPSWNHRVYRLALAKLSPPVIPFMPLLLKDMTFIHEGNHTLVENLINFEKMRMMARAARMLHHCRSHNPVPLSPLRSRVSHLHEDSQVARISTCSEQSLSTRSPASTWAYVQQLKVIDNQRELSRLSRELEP
Sequence of Furin (Homo sapiens) (P09958 whole entry, looked up): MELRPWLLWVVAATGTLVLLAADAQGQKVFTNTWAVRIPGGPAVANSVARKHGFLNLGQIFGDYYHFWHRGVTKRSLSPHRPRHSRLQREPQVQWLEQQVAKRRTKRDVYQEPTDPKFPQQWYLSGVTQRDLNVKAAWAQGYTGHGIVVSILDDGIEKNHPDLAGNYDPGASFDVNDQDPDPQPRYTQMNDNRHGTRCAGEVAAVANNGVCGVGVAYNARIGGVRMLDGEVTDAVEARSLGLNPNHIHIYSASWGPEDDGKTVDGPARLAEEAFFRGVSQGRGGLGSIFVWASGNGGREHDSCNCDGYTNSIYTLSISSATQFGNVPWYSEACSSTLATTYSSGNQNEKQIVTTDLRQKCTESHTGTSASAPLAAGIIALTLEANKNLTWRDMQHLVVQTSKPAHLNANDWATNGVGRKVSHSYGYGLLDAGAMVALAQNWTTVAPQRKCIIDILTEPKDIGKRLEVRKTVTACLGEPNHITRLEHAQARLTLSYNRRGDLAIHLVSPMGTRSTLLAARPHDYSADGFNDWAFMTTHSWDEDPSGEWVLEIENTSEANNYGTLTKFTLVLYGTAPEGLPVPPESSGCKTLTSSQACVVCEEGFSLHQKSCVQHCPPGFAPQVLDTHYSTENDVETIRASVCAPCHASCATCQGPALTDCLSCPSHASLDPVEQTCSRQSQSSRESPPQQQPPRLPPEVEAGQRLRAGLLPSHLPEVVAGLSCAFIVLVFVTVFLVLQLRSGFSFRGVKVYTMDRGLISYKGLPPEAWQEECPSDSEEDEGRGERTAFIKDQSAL
Sequence of Rap guanine nucleotide exchange factor 4 (Homo sapiens) (Q8WZA2 whole entry, looked up): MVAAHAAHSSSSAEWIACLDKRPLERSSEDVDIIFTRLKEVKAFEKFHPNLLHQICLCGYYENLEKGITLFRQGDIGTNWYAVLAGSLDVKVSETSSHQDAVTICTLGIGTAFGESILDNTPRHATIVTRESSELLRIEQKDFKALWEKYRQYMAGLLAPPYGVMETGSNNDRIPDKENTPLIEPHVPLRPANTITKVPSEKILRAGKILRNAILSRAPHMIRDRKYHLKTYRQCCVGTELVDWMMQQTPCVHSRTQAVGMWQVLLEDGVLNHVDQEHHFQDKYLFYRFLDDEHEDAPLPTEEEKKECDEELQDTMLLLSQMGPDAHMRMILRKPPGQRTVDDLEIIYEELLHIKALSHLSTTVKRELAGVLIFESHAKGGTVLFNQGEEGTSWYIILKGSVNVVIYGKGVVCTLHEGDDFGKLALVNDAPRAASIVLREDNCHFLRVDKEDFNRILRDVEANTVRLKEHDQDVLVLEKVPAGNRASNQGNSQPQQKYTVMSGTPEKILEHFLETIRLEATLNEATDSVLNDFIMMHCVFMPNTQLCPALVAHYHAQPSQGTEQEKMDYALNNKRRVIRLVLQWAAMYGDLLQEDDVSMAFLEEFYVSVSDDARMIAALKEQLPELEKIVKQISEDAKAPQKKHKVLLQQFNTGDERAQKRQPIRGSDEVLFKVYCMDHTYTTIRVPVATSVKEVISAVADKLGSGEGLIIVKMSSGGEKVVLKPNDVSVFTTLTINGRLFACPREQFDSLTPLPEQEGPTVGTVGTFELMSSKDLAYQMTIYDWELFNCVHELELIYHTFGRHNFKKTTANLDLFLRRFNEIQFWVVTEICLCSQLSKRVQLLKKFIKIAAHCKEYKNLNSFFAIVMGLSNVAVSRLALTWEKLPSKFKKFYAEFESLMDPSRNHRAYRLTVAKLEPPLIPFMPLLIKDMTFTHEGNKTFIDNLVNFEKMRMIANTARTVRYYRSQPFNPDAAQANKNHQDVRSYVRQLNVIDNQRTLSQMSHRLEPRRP
Sequence of Cytochrome P450 3A4 (Homo sapiens) (P08684 whole entry, looked up): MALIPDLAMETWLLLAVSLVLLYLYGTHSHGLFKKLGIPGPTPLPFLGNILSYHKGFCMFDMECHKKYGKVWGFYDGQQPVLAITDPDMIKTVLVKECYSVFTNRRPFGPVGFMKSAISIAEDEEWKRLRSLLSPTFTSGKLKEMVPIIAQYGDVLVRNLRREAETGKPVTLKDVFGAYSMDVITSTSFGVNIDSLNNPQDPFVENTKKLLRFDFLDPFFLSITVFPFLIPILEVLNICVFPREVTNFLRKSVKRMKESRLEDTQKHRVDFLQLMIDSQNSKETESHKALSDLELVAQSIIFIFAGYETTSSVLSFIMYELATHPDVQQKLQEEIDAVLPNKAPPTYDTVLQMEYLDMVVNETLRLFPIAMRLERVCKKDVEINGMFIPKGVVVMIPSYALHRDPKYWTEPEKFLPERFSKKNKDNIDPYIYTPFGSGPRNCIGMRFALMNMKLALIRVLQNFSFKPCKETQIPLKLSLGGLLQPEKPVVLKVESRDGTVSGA

In the case of `COc1ccc(-c2nc3cc(F)ccc3s2)cc1OC`, the Potency in the experiment with Furin (Homo sapiens) was 3.43 µM (active). Further, in experiment [1], the activity, negative = inhibition is -4.14% [at 5.51 µM] (inactive). Besides, the activity change, negative = inhibition in experiment [2] was -16.8% [at 12.7 µM] (inactive). Further, the results for the activity change, negative = cytotoxicity in experiment [3] and in experiment [4] were -2.06% [at 4.93 µM] (inactive) and 0.919% [at 4.93 µM] (inactive), respectively. Besides, the Potency result in [5] was “inactive”.

With `O=C(O)c1c(-c2ccccc2)oc2ccc(OCc3ccc(Cl)c(Cl)c3)cc12`, the Potency with Furin (Homo sapiens) is 66.3 µM (active); in experiment [6], 17.8 µM (active); in [7], 8.91 µM (active); in experiment [2], 3.98 µM (active); in experiment [9], 17.8 µM (active); in [10], 75.7 µM (active). For the same molecule, the Potency entry in [8], in experiment [5] and in [15] was “inactive” in each case. Moreover, the molecule was called inactive in [11], in [12] and in experiment [14]. Further, the activity change, negative = inhibition in experiment [13] is 10.2% [at 12.7 µM] (inactive).

For the molecule `Cc1ccc(C(=O)Nc2ccc(C(=O)OCc3cc(=O)n4nc(C5CC5)sc4n3)cc2)cc1`, the Potency result (with Furin (Homo sapiens); in experiment [6]) was “inactive” throughout.

With `O=C(O)COc1ccc(-c2nccc3c2C(=O)N(Cc2ccccc2)CC(COc2cccc(C(F)(F)F)c2)O3)cc1` (stereo not given), the Potency result with Furin (Homo sapiens) was “inactive”. The Potency in experiment [16] was 55.5 µM (active); in experiment [1] it was 44.1 µM (active); in [9] it was 35.5 µM (active).

As to `O=C(OC1Cc2c(O)cc(O)cc2OC1c1cc(O)c(O)c(O)c1-c1c(C2Oc3cc(O)cc(O)c3CC2O)cc(O)c(O)c1O)c1cc(O)c(O)c(O)c1` (stereo not given), the Potency result in experiment [17], in experiment [7] and in [5] was “inactive” in each case. Further, the molecule was called inactive in experiment [18] and in [19]. Also, the activity change, negative = inhibition in experiment [20] (at 57.5 µM (top of the series)) was 6.85% (inactive). For the same molecule, the max response in experiment [20] (measured here: cell count channel max response) worked out at 18.1%; in experiment [20] (measured here: lipid channel max response), 26.1%. Also, the Potency with Furin (Homo sapiens) was 17.5 µM (active); in [1] it was 44.1 µM (active); in experiment [8], 22.4 µM (active); in experiment [9], 17.8 µM (active).

As to `N#Cc1ccccc1OCC1CN(Cc2cccc(C(F)(F)F)c2)C(=O)c2c(ccnc2-c2ccc(OCC(=O)O)cc2)O1` (stereo not given), the Potency entry (with Furin (Homo sapiens); in [16]; in experiment [7]; in experiment [5]) was “inactive” each time. Further, the Potency in [9] was 56.2 µM (active).

With `CC(C)CN1CC(COc2cccc(C(F)(F)F)c2)Oc2ccnc(-c3ccc(OCC(=O)O)cc3)c2C1=O` (stereo not given), the Potency entry (with Furin (Homo sapiens); in experiment [16]; in [1]; in [5]) was “inactive” each time. The Potency in experiment [9] was 141 µM (active).

Turning to `N#CC(C#N)=C(N)/C(C#N)=C/c1cc(O)c(O)c(O)c1`, the Potency entry (with Furin (Homo sapiens); in experiment [21]; in experiment [7]; in experiment [9]; in [5]) was “inactive” throughout. The Potency is 44.7 µM (active) in [6], 31.6 µM (active) in experiment [2] and 112 µM (active) in experiment [8].

In the case of `O=C(O)COc1ccc(-c2nccc3c2C(=O)N(Cc2cccc(C(F)(F)F)c2)CC(COc2ccc(OC(F)(F)F)cc2)O3)cc1` (stereo not given), the Potency with Furin (Homo sapiens) is 49.4 µM (active); in experiment [16] it was 22.1 µM (active); in [1], 22.1 µM (active); in [9] it was 25.1 µM (active). Further, in [5], the Potency result was “inactive”.
